Screening data as filed in PubChem.
Peg3 promoter: Peg3 promoter-driven luciferase inhibitors, primary screen, cell-based, HeLa, luciferase luminescence; HeLa PEG-Prom luciferase reporter, overnight; inhibition, % at 20 µM; 1.7% of 360,000 active;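 active = inhibition of at least 50% at 20 µM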
KKLEB tox: cytotoxicity in KKLEB CF airway cells, primary screen, cytotoxicity control for CF NF-kB inhibitor project, cell-based, uHTS, fluorescence assay plates | KKLEB CF airway cells viability, ATPlite luminescence, overnight; hits give low values; cells stimulated with P. aeruginosa culture filtrate | activity change (cytotoxicity), % at 5 µM | 0.36% of 360,000 active;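 active = corrected activity change at or below -50% at 5 µM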
HIF-2a inh: HIF-2a reporter inhibitors, primary screen, luminescence, 786-0 RCC cells; 0.72% of 360,000 active; 786-0 RCC cells HIF-2a reporter, luciferase luminescence, overnight; inhibition, % at 18.8 µM;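 active = inhibition of the luminescence signal of 40% or more relative to plate controls, in a single-dose primary screen at 18.75 µM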
ABHD5-PLIN5 inh: ABHD5-PLIN5 interaction inhibitors, primary screen, cell lysate, split luciferase complementation, luminescence; 0.78% of 360,000 active; Split G. princeps luciferase complementation, 4 h; Perilipin-5 (Homo sapiens) + 1-acylglycerol-3-phosphate O-acyltransferase ABHD5 (Homo …; inhibition, % at 4 µM; AID 602281, 2012;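 active = inhibition above the mean inhibition across every tested compound plus 3 SD, cut at about 22% in these data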
Target sequence (Q00G26 whole entry, looked up): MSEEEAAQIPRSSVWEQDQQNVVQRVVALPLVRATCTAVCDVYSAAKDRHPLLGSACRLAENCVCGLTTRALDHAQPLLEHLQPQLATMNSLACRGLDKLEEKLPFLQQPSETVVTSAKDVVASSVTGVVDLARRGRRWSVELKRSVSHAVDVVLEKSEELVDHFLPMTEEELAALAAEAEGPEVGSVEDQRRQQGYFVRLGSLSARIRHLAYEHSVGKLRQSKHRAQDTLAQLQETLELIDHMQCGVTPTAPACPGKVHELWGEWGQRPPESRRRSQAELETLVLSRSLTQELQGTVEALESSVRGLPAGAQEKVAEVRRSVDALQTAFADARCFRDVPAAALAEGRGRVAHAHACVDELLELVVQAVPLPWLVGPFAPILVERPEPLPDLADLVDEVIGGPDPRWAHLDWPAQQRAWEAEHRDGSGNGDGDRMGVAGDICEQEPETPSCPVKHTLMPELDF
Target sequence (Q8WTS1 whole entry, looked up): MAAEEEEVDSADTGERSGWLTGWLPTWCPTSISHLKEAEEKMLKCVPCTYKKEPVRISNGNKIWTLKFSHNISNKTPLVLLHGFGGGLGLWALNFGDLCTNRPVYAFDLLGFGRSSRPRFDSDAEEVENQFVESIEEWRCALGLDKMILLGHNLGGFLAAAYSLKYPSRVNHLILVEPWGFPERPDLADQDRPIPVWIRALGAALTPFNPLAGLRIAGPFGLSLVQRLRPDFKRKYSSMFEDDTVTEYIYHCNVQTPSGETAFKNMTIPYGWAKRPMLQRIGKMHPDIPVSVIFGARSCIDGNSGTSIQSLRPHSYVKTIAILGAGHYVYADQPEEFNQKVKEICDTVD
CF NFkB block: inhibitors of PAF-induced NF-kB signaling, primary screen, cell-based, GFP fluorescence, uHTS; KKLEB NF-kB-GFP reporter, GFP fluorescence overnight; inhibition, % at 5 µM; 0.86% of 360,000 active; AID 588850, 2011;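 active = at least 50% inhibition at 5 µM, scaled per plate between neutral and stimulator controls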;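 note: PAF is a Pseudomonas aeruginosa culture filtrate used as stimulus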
Mdm2 MdmX PPI: inhibitors of human Mdm2-MdmX association, primary screen, cell-based, luminescence, split luciferase, SaOS-2, uHTS; inhibition, % at 8 µM; 3% of 330,000 active; AID 485346, 2010; SaOS-2 split-luciferase Mdm2/MdmX complementation;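 active = inhibition of at least 50% at 8 µM in the primary screen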
Mdm2-MdmX conf: Mdm2-MdmX complex disruptors, retested hits, confirmation, luminescence, single concentration; shares compounds with Mdm2 MdmX PPI; Mdm2-MdmX binding, luminescent assay; inhibition, % at 8 µM; 55% of 10,000 active; AID 489028, 2010; in the data active = inhibition above about 40%
FLuc counter: full-length luciferase signal inhibition, confirmation, counter-screen for Mdm2/MdmX interaction inhibitor project, cell-based, single concentration, SaOS-2; shares compounds with Mdm2 MdmX PPI; SaOS-2 full-length luciferase counterscreen, luminescence; inhibition, % at 8 µM; 77% of 6,200 active;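 active = mean inhibition at 8 µM reaching about 37%, which flags the compound as non-specific, limit read from the data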;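 note: p53-null SaOS-2 cells with luciferase driven by a doxycycline-inducible promoter; compound on cells about two nights before reading with doxycycline added after day one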
Hits are given with their value; 0 = inactive; - = no result shown. Hits are enriched below; roughly 4.6% of the tested compounds scored in any of these assays.

SMILES	Peg3 promoter	KKLEB tox	HIF-2a inh	ABHD5-PLIN5 inh	CF NFkB block	Mdm2 MdmX PPI	Mdm2-MdmX conf	FLuc counter
O=C(NNC(=O)c1ccc2ccccc2n1)c1ccc(O)cc1	0	0	0	0	0	0	-	-
Cc1nc2ccccc2c2oc(C(=O)NCCCN3CCCC(C)C3)cc12 (configuration not stated)	0	0	0	0	0	0	-	-
COC(=O)C1=C(C)N(Cc2ccccc2)C(=NCc2ccc(OC)cc2)N[C@H]1c1cccc(F)c1	102	0	0	0	0	87	47	57
Cc1sc2ncn(CC(=O)NCCCC(=O)Nc3ccc(C(C)C)cc3)c(=O)c2c1C	0	0	0	0	0	82	43	0
CSc1ccc(NC(=O)C2(C)CCN2C(=O)Cc2ccc(C(C)(C)C)cc2)cc1 (configuration not stated)	0	0	0	0	0	-	-	-
CCc1cc(Cn2nc(-c3ccccc3)cc2C(=O)NCc2ccccc2OC)on1	0	0	0	0	0	0	-	-
COC(=O)c1sccc1NC(=O)c1c(F)c(F)c(F)c(F)c1F	66.6	0	0	0	0	74.7	0	-
OC(c1cc(C(F)(F)F)nc2c(C(F)(F)F)cccc12)C1CCCCN1 (configuration not stated)	93	0	0	0	0	100	89	0
COc1ccc(C)cc1NS(=O)(=O)c1ccc(NC(=O)CN(c2cc([N+](=O)[O-])ccc2C)S(C)(=O)=O)cc1	64	0	0	0	0	70	63	51
Cc1cc(NC(=O)c2ccccc2)nc2c1c(=O)oc1ccccc12	0	0	0	0	0	0	-	-
O=C1NC(Cc2ccc(O)cc2)c2nc3cc(F)ccc3c(=O)n2-c2cc3ccccc3cc21 (configuration not stated)	0	0	0	0	0	-	-	-
Cn1c(SCC(=O)Nc2nc3c(s2)CCCC3)nnc1-c1ccccc1	0	0	0	0	0	0	-	-
Cc1cc2oc(=O)cc(C)c2cc1NC(=O)CCl	0	0	0	0	0	58	0	-
COC(=O)[C@@]1(Cc2ccc(F)cc2)[C@H]2c3cc(C(=O)N4CCCC4)n(CCF)c3C[C@H]2CN1C(=O)c1ccccc1	-	-	0	0	-	-	-	-
O=c1nc2onnc2c(C=NO)[nH]1	0	0	0	0	0	-	-	-
COc1cc2c(cc1OC)C(=O)N1[C@H]3c4ccccc4OC[C@@H]3[C@H](c3ccccc3)[C@]1(C)C(=O)N2	0	0	0	0	0	0	-	-
COc1cccc(/C=C2\SC(=S)N(CCC(=O)N3CCCCC3CCO)C2=O)c1 (configuration not stated)	0	0	0	0	0	77	45	40
O=C(COC(=O)c1nc(Cl)c(Cl)c(Cl)c1Cl)c1ccc[nH]1	51.3	0	0	0	0	73.0	0	-
Cc1ccc(S(=O)(=O)N2CCOCC2)cc1C(=O)Nc1nc(-c2cccnc2)cs1	0	0	0	0	0	0	-	-
CSc1nnc2c3ccccc3n(Cc3ccccc3)c2n1	0	0	0	0	0	0	-	-
Cc1ccccc1C1=NC(C(F)(F)F)(C(F)(F)F)c2c(n(C)c(=O)n(C)c2=O)N1	0	0	0	0	0	0	-	-
COc1ccccc1CNS(=O)(=O)c1ccc(-c2cnc(C3CC3)o2)cc1	0	0	0	0	0	54	55	66
CN(C)c1ccc(NC(=O)CN2CCC(O)(c3ccccc3)CC2)cc1	0	0	0	0	0	0	-	-
Cc1cccc(CSc2cccc3cccnc23)c1	0	0	0	0	0	51	67	37
Cc1ccc(S(=O)(=O)N(CCC(=O)NCc2ccc(S(N)(=O)=O)cc2)c2ccccc2)cc1	0	0	0	0	0	0	-	-
SMILES	Peg3 promoter	KKLEB tox	HIF-2a inh	ABHD5-PLIN5 inh	CF NFkB block	Mdm2 MdmX PPI	Mdm2-MdmX conf	FLuc counter
COc1ccc(/C=N/Nc2cc(C)nc3c(C)cccc23)cc1	111	0	0	0	0	97	56	77
COc1ccc(/C=C2\SC(=S)N(CCC(=O)N(CCO)c3ccccc3)C2=O)cc1OC	0	0	0	0	0	0	-	-
Cc1ccc(Nc2nc(N)nc(CCl)n2)cc1	0	0	0	0	0	83	79	59
Cc1[nH]c2ccccc2c1C1=NNC(=Nc2ccc(F)cc2)SC1	0	0	0	0	0	0	-	-
COC(=O)C1=C(C)N(Cc2ccccc2)C(=NCCc2ccccn2)N[C@H]1c1cccc(C(F)(F)F)c1	0	0	0	0	0	81	51	59
COCCNC(=O)C1CCCN(C(=O)c2ccc(F)c(C)c2)CC1 (configuration not stated)	0	0	0	0	0	-	-	-
CC(C)(C)OC(=O)N1CCCC(C(=O)Nc2cccc(C(=O)N3CCOCC3)c2)C1 (configuration not stated)	0	0	0	0	0	-	-	-
COc1ccc(NS(=O)(=O)c2cc(NC(=O)c3cc(F)c(F)c(F)c3F)ccc2N2CCCC2)cc1	0	0	0	0	0	61	0	-
CCOc1cc(C2C(C#N)=C(N)OC(C)=C2C(C)=O)cc(Br)c1O (configuration not stated)	0	0	0	0	0	0	-	-
CCCCNc1c(CCc2ccccc2)nc2nc(C)cc(C)n12	-	-	0	0	-	-	-	-
CCOC(=O)c1sc(NC(=O)CSc2nc(-c3ccco3)cc(C(F)(F)F)n2)c(C(=O)OC)c1C	0	0	0	0	0	73.1	0	0
CCC(NC(=O)Nc1nnc(C(F)(F)F)s1)(C(F)(F)F)C(F)(F)F	0	-51	0	0	58	91	90	0
COC(=O)[C@@H]1CC[C@H](C)[C@@H](c2ccc(C)cc2)N1C(=O)c1ccc(/C=N/O[C@@H](C)c2cn([C@H](CO)Cc3ccccc3)nn2)cc1	-	-	-	-	-	87.7	65.7	50.7
Cc1ccc(C(=O)Nc2ccccn2)cc1S(=O)(=O)N1CCOCC1	0	0	0	0	0	0	-	-
COc1ccc(OC)c(C(=O)c2ccc(C(=O)Nc3ccc(NC(C)=O)cc3)cc2)c1	0	0	0	0	0	74.5	0	-
COc1ccc(OC)c(C2CC(c3ccccc3)=NN2C(=S)Nc2ccccc2)c1 (configuration not stated)	0	0	0	0	0	72	58	63
O=C(Nc1cccc(Cl)c1)C1C2CCC3C(CCC21)C3(Cl)Cl (configuration not stated)	0	0	0	0	0	69	0	-
